In PubChem BioAssay AID588473 (Sanford-Burnham Center for Chemical Genomics, 2011):
Among all 350,000 compounds or so, about 1,600 (0.46%) were called active. This excerpt belongs to a sample that is enriched for actives. Values without a mark were called inactive.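 The calls were made as follows: active = activation of at least 50%, plus an integration ratio under a set limit after plate pattern correction; inactive = the rest.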

Tested on: CRF-binding protein / CRF receptor 2 complex (human)
Assay: activators of CRF-R2 with CRF-BP – cell-based, HEK293, calcium dye fluorescence, uHTS, primary screen (AID 588473);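 also: plate controls were neutral control wells without compound for no effect and CRF at EC100 for full effect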
Settings: calcium dye fluorescence (FLIPR), at 13.2 µM, active compounds read high, percent of saturating CRF peptide response

SMILES | activation
CCO[C@H]1OC(C(=O)N2CCN(Cc3ccccc3)CC2)=C[C@@H](c2cn(C(C)=O)c3ccccc23)[C@@H]1CCCO | -0.99%
C/C(CC(=O)NC(C)(C)C)=N\NC(=O)c1ccco1 | -2.93%
CSc1nsc(SCC(=O)Nc2cc(C(=O)O)ccc2C)n1 | -1.07%
O=S(=O)(Nc1ccc(-c2ccc(N3CCOCC3)nn2)cc1)c1cc(Cl)ccc1Cl | 0.21%
Cc1cccc(CC2(O)C(=O)Nc3ccccc32)n1 (configuration not stated) | -0.62%
O=C(CSc1nnc(-c2ccc([N+](=O)[O-])cc2)o1)Nc1ccccn1 | -0.44%
Cc1ccc(S(=O)(=O)Nc2nc(CN3CCOCC3)nc3sc(C)c(C)c23)cc1 | 3.71%
Cc1ccc(-n2c(C)cc(C(=O)CN3C(=O)C(=O)N(C4CCCC4)C3=O)c2C)cc1 | 161% (active)
CCCc1nc2c(c(=O)c3ccccc3n2C)c(=O)n1C1CCCCCC1 | 137% (active)
CC(C)NS(=O)(=O)c1ccc(NC(=O)C2CCCCC2)cc1 | 1.98%
CCCn1nc(NC(=O)C(C)C)c2cc3cc(OC)ccc3nc21 | -3.44%
CC(Oc1ccc2ccccc2c1)C(=O)NNC(=S)NC(=O)c1ccco1 (configuration not stated) | 58.2% (active)
Cc1ccc(CN(C)C[C@@H]2OCc3cnnn3CCCC(=O)N([C@@H](C)CO)C[C@H]2C)cc1 | 0.05%
O=C(NCCN1CCOCC1)C1CCN(S(=O)(=O)c2ccccc2)CC1 | -0.1%
Cc1ccc(S(=O)(=O)/N=C2\C=C(NS(=O)(=O)c3ccc(C)cc3)C(=O)c3ccccc32)cc1 | -2.69%
CC(C)CCNC(=O)CC1C(=O)N(Cc2ccccc2)C(C)c2nc3ccccc3n21 (configuration not stated) | -1%
O=C(Nc1ccccc1)c1ccccc1NC(=O)C(F)(F)F | 55.4% (active)
CCCCN1C(=O)C(CC(=O)NCc2cccs2)CC(C(=O)N2CCOCC2)=C1C (configuration not stated) | -1.86%
COc1ccc(-c2[nH]ncc2CN(C)Cc2cc(C)[nH]n2)c(F)c1 | -4.41%
CC(C(=O)NC1CCS(=O)(=O)C1)N1C(=O)/C(=C/c2ccc(Cl)cc2)SC1=S (configuration not stated) | 0.11%
COc1cccc2c1C(=O)c1c(O)c3c(c(O)c1C2=O)CC(O)(C(C)=NNC(=O)c1ccc(Cl)c(Cl)c1)CC3OC1CC(N)C(O)C(C)O1 (configuration not stated) | 67.3% (active)
CC(c1cccnc1)N(CCN(C)C)C(=O)Nc1ccc(Cl)c(Cl)c1 (configuration not stated) | 0.52%
NS(=O)(=O)c1ccc(CNC(=S)NC(=O)c2ccco2)cc1 | -6.68%

SMILES | activation
NS(=O)(=O)c1ccc(-c2ccc(/C=C3\SC(=O)NC3=O)o2)cc1 | -4.11%
Cc1cccc(NC(=O)CCN2CC(C)CC(C)C2)c1 (configuration not stated) | -0.13%
N#C/C=C(/c1ccc(F)cc1)N1CCOCC1 | -1.81%
CC1=CC(=C(C#N)c2nc3ccccc3s2)C=C(C)N1c1ccc(F)cc1F | 119% (active)
CC(=O)Nc1ccc(C(=O)NNC(=O)CCCCC(=O)NNC(=O)c2ccc(NC(C)=O)cc2)cc1 | -1.83%
COc1ccc(C(=O)NNC(=O)c2cc(C)[nH]n2)cc1 | -0.62%
COc1ccc(CCNC(=O)C(=O)NCC2OCCN2S(=O)(=O)c2cccs2)cc1OC (configuration not stated) | -0.25%
C=CCC1=C/C(=C\c2c(N)n3nc(CC(=O)N4CCOCC4)sc3nc2=O)C=C(OC)C1=O | 83.2% (active)
O=C(Nc1cc2c3c(c1)C1CCCC1CN3CC1CCCC21)c1ccc([N+](=O)[O-])cc1 (configuration not stated) | -3.97%
CCOc1cc(C=NNC(=O)CCCC(=O)NN=Cc2ccc(O)c(OCC)c2)ccc1O | -2.14%
c1ccc(C(=NNc2nc3ccccc3s2)c2ccccn2)cc1 | 5.4%
CC1CN(Cc2ccccc2)C(=S)NC1=O (configuration not stated) | -2.85%
CCCN(CCC)c1nc2c(C)cccn2c(=O)c1/C=C1/SC(=S)N(Cc2ccco2)C1=O | 36.9%
Cc1ccc(S(=O)(=O)N2CCCCC2)cc1NC(=O)c1cccnc1 | 6.52%
COc1cc(C)c(C)cc1S(=O)(=O)N1CCCc2ccccc21 | 53.4% (active)
Cc1cccc(-c2nnc(SCC(=O)O)n2Cc2ccccc2)c1 | -1.45%
O=C(c1ccccc1)c1ccc(C(=O)N2CCN(c3ccccc3)CC2)cc1 | 0.4%
CN(C(=O)COC(=O)c1ccc(Br)o1)c1c(N)n(Cc2ccccc2)c(=O)[nH]c1=O | 1.22%
CCOC(=O)N1CCN(C(=O)c2nn(-c3ccc(C)cc3)c(=O)c3c2c2ccccc2n3C)CC1 | 3.98%
O=C(Nc1cccc(F)c1)c1coc(=O)c(Br)c1 | 67% (active)
COc1cccc(C=CC(=O)C=CC=Cc2ccccc2)c1 | 3.04%
COc1ccc2c(c1)SC(C)CC2=O (configuration not stated) | -0.7%
CNc1nc2c(C)cccn2c(=O)c1C=Nc1ccc(OC)cc1 | -0.9%

SMILES | activation
O=[N+]([O-])c1cc(Br)c(O)c(/C=N/Nc2nc3ccccc3s2)c1 | 82.8% (active)
C=CCOc1cccc(C2C(C(=O)c3ccc(C)o3)=C(O)C(=O)N2CCN2CCOCC2)c1 (configuration not stated) | 0.15%
C#CCN(N(C)c1ncc(C(F)(F)F)cc1Cl)S(=O)(=O)c1ccc2ccccc2c1 | 64.8% (active)
Cc1noc(C)c1S(=O)(=O)N(C)Cc1ccccc1 | -2.84%
COc1ccc(NC(=O)N(C)C[C@H]2Oc3ncc(C#C[C@@H](C)O)cc3C(=O)N([C@H](C)CO)C[C@H]2C)cc1 | 5.65%
CN(NS(=O)(=O)c1cccs1)c1ncc(C(F)(F)F)cc1Cl | -0.09%
O=[N+]([O-])c1cc(S(=O)(=O)NCCc2ccccn2)ccc1Cl | 1.07%
O=C1CCC/C=C/C[C@@H](CC(=O)N(CCO)Cc2ccccc2)C(=O)NC[C@H](c2ccccc2)O1 | -0.44%
COc1ccc(N(CC(=O)Nc2ccc(F)c(F)c2)S(=O)(=O)c2c(C)[nH]c(=O)[nH]c2=O)cc1 | -1.2%
O=C(NNC(=S)NC(=O)c1cn(-c2ccccc2)nc1-c1ccccc1)c1ccncc1 | 27.4%
CN(CC(=O)Nc1ccc(C(N)=O)cc1)S(=O)(=O)c1ccc2c(c1)OCCO2 | 3.57%
CC(C)c1nc(CNC(=O)CC2C(=O)NCCN2Cc2ccoc2)cs1 (configuration not stated) | 3.31%
CC(C)(C)SCCNC(=O)c1cccc([N+](=O)[O-])c1 | -0.01%
CC1CCN(c2ccc3c(c2)S(=O)(=O)c2cc(C(=O)O)ccc2C3=O)CC1 | 3.35%
COc1ccc(C2=CC(c3cccc(OC)c3)n3nnnc3N2)cc1 (configuration not stated) | 69.7% (active)
COc1cccc2cc(C(N)=O)/c(=N\NC(=O)c3ccccc3)oc12 | -2.1%
CC1Sc2ccc(S(=O)(=O)CCC(=O)NCc3ccccc3Cl)cc2NC1=O (configuration not stated) | -3.65%
Cc1cccc(C)c1N1CCN(S(=O)(=O)N2CCOCC2)CC1 | 16.7%
Cn1cccc1C(=O)NNC(=O)COc1ccc(Br)cc1 | 0.35%
N#C/C(=C/c1ccc(N2CCOCC2)o1)C(=O)N1CCOCC1 | 67.4% (active)
Cc1cccc(C)c1N1CCN(S(=O)(=O)N2CCCCC2)CC1 | 152% (active)
COc1cc(C)ccc1OCC(=O)OCC(=O)c1ccc[nH]1 | 2.06%
NS(=O)(=O)c1ccc(NC(=O)COC(=O)C2(c3ccc(F)cc3)CCCC2)cc1 | -2.26%

SMILES | activation
CC(OC(=O)CCCOc1ccccc1)C(=O)Nc1ccc(Cl)cn1 (configuration not stated) | -1.67%
CCCCCCc1cc2cc(-c3nnc(-c4ccccc4)o3)c(=O)oc2cc1O | 269% (active)
CCCCN1C[C@H](c2ccc(Br)cc2)[C@@H](CC(=O)Nc2ccc(Br)cc2)C1=O | -0.04%
O=C1c2cccc3c([N+](=O)[O-])ccc(c23)C(=O)N1CC1CCCO1 (configuration not stated) | 12.3%
NC(=O)c1cc(-c2cccnc2)nc2ccc(Br)cc12 | -0.32%
Oc1ccc(-c2nncn2-c2ccccc2)cc1 | 0.43%
N#Cc1c(-c2ccc(F)cc2)cc(C2CC2)nc1SCC(=O)c1cccs1 | 76.4% (active)
COc1ccc(/C=C(\C#N)C(=O)OCC(=O)N(C)C2CCS(=O)(=O)C2)cc1 (configuration not stated) | -0.47%
CN1C(=O)c2cccc3c(N)ccc(c23)C1=O | 222% (active)
CCN(CC)c1ccc2oc(=O)c(C)nc2c1 | 111% (active)
CCOc1ccccc1NC(=S)NC(=O)CCc1ccccc1 | 0.36%
COc1ccccc1-c1nnc(-c2ccc(F)cc2)o1 | 0.06%
COc1ccc(-c2ocnc2C(=O)Nc2ccc3c(c2)CCC3)cc1 | 1.68%
COc1ccc(S(=O)(=O)/N=C2\C=C(NS(=O)(=O)c3ccccc3)C(=O)c3ccccc32)cc1 | -1.4%
O=C(O)C1OC(C(=O)O)C2C1C(F)(F)C2(F)F (configuration not stated) | 0.58%
COc1cc(-c2nnc(NC(=O)CS(=O)(=O)c3ccc(Cl)cc3)o2)cc(OC)c1OC | 3.74%
N#C/C(=C\C1=C(N2CCOCC2)C(=C\c2ccccc2)/CC1)C(=O)Nc1ccccc1F | 10.9%
Cc1ccc(NC(=O)C(C)c2cccc(C(=O)c3ccccc3)c2)cc1 (configuration not stated) | -1.3%
CCCCC(=O)NNC(=S)NC(=O)C(c1ccccc1)c1ccccc1 | 135% (active)
CCNC(=S)N1CCN(S(=O)(=O)c2ccc(Cl)s2)CC1 | 3.39%
COc1cc(OC)cc(C(=O)N[C@H](C(=O)OCC(=O)NC(C)c2ccccc2)C(C)C)c1 (some centres not stated) | 102% (active)
CC(C)n1c(CN2CCN(Cc3ccccc3)CC2)nc2ccccc21 | 1.04%
COc1cccc(N(CC(=O)NC2CCCC2)C(=O)Cn2nnc(-c3ccc(C)cc3)n2)c1 | -0.55%
